esBAF inh: inhibitors of esBAF chromatin remodeling in mouse ES cells | hit rate 2% among 350,000 | reporter increase, % at 12.5 µM | Bmi1-luciferase knock-in reporter, 24 h; 100% = twice the neutral-well signal; in the data active = activation above about 40%; inconclusive = no clear call, values can overlap the other calls;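 also: 0% = median of the plate's neutral control wells and 100% = double that signal; a rise in the Bmi1 reporter signal indicates esBAF inhibition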
hgDAF12 agonist: activates the H. glycines DAF-12 receptor ligand-binding domain. hit rate 1.8% among 370,000. HEK293 GAL4-hgDAF12 UAS-luciferase reporter, agonist luminescence; normalized to butyrate control. activation, % at 6.8 µM;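 active = activation above a cutoff set at the mean of all screened compounds plus 3 SD, cut at about 10% in these data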;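 also: 0% = DMSO wells and 100% = sodium butyrate wells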
DAX1 inh: DAX1 (NR0B1) inhibition, primary screen; HEK293T StAR-luciferase reporter, SF-1/DAX-1 repression relief; inhibition, % at 6.8 µM; hit rate 1.1% among 370,000;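 active = inhibition above the mean over all tested compounds plus 3 SD, cut at about 3.6% in these data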;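 also: 0% = DAX-1 cells with DMSO and 100% = cells lacking DAX-1 with DMSO; higher inhibition means more luminescence from relief of DAX-1 repression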
hcDAF-12 act: H. contortus DAF-12 activation, primary screen; HEK293 hcDAF-12 lit1-tk-luc reporter, luminescence; 0% DMSO, 100% Δ7-dafachronic acid; activation, % at 6.8 µM; hit rate 1.4% among 370,000;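 active = activation above the mean of all tested compounds plus 3 SD, cut at about 5.5% in these data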;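 also: 100% = response to 3 µM Δ7-dafachronic acid high control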
Wnt bcat act: activators of Wnt/beta-catenin signaling; activation, % at 9.35 µM; hit rate 1.2% among 300,000; Wnt/beta-catenin reporter cell assay, activator, plate reader; AID 743398; in the data active = activation above about 30%, passing the limit was not always enough; inconclusive = no clear call, values can overlap the other calls;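 also: 0% = neutral control wells and 100% = positive control wells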
ssDAF-12 act: S. stercoralis DAF-12 activation, primary screen; HEK293 ssDAF-12/GRIP1 lit1-tk-luc reporter, luminescence; % of 3 µM dafachronic acid response; activation, % at 6.8 µM; hit rate 1% among 370,000;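 active = activation above the mean over all tested compounds plus 3 SD, cut at about 0.9% in these data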;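 also: 0% = DMSO-only wells and 100% = 3 µM delta7-dafachronic acid wells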
hgDAF12 ag: hgDAF-12 agonism, confirmation assay; AID 743050; shares compounds with hgDAF12 agonist; HEK293 GAL4-hgDAF12 luciferase reporter, agonist mode; percent of butyrate response; activation, % at 6.8 µM; hit rate 80% among 3,300;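 active = mean activation over triplicate wells above the hit cutoff derived from the earlier primary screen, cut at about 11% in these data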;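 also: 0% = DMSO low control and 100% = 2 mM sodium butyrate high control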
LXR ag 2: LXR-beta agonism as DAF-12 counter-screen | 3,300 tested, under 10 active | activation, % at 6.8 µM | shares compounds with hgDAF12 agonist | AID 743051 | HEK293 Gal4-LXR luciferase reporter, 24 h;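 active = mean activation of the triplicate above a set limit carried over from the primary screen, none filed active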
Target sequence (P55055 whole entry, looked up, the tested form may be a part): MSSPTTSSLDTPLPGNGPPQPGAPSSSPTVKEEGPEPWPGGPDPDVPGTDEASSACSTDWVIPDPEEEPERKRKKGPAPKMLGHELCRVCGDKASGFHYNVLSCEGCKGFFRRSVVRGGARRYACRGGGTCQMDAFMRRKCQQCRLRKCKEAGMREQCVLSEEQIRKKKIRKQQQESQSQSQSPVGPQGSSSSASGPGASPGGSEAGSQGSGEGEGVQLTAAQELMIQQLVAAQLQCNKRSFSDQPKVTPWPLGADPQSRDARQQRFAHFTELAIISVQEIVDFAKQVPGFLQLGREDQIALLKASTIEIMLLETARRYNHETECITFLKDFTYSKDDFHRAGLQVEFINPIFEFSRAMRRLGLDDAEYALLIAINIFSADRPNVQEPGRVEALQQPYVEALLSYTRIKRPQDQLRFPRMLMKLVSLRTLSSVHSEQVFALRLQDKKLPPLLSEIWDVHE
Active calls of the source: *; ? = inconclusive; · = not tested or not shown. Rows were chosen to be rich in hits. Some 4.2% of all compounds tested hit in one or more screens of this group.

SMILES | esBAF inh | hgDAF12 agonist | DAX1 inh | hcDAF-12 act | Wnt bcat act | ssDAF-12 act | hgDAF12 ag | LXR ag 2
C/C(CC(=O)NC1CCCCC1)=N\NC(=O)c1ccccn1 | · | 19.5* | 3.3 | 4.1 | -5.5 | 0.1 | 4.3 | 0.2
C[C@@H]1CN([C@@H](C)CO)C(=O)c2cc(C3=CCCCC3)cnc2O[C@@H]1CN(C)C(=O)c1cccnc1 | 3.5 | · | · | · | · | · | · | ·
Nc1ccccc1C#Cc1ccc2[nH]ccc2c1 | 82.0* | 14.2* | 1.4 | 3.1 | ? | 0.2 | 12.5* | 0.5
CC(Cc1ccco1)NC(=O)c1ccc(C(F)(F)F)cc1 (stereo unspecified) | 16.0 | 13.8* | 2.0 | 5.0 | 18.3 | 1.0* | 15.7* | 0.8
O=C(NCc1ccc(Cl)cc1)c1cnn2ccccc12 | 59.8* | 17.6* | 3.8* | 3.0 | 9.4 | -0.4 | 13.1* | 0.7
C[C@@H]1CN([C@@H](C)CO)C(=O)c2cc(C#CC3CCCC3)cnc2O[C@H]1CN(C)C(=O)Cc1ccccn1 | 2.1 | · | · | · | · | · | · | ·
O=C1/C(=C/c2ccco2)Cc2ccccc21 | · | 7.1 | 0.1 | 1.3 | ? | -0.1 | · | ·
COc1ccc(Nc2nnc(-c3ccc4c(c3)OCO4)o2)cc1 | · | 22.1* | 3.4 | 5.8* | -1.2 | 1.5* | 17.5* | 0.9
C[C@@H]1CN([C@H](C)CO)C(=O)c2cc(NC(=O)NC3CCCCC3)ccc2O[C@@H]1CN(C)Cc1ccccc1 | 2.6 | · | · | · | · | · | · | ·
C[C@H]1CN([C@@H](C)CO)S(=O)(=O)c2ccc(-c3cncnc3)cc2O[C@@H]1CN(C)C | 4.7 | · | · | · | · | · | · | ·
Cc1ccc(NC(=O)Cn2c(=O)n(Cc3ccco3)c(=O)c3ccccc32)c(C)c1 | · | -1.0 | 0.2 | 0.7 | -0.4 | -0.9 | · | ·
Cc1cc(C(=O)NC2CCCCC2)c(C)n1-c1ccc(F)cc1 | · | 13.9* | 3.4 | 5.8* | · | -0.6 | 12.2* | 0.7
Cc1cnc(NC(=O)c2cncc(Br)c2)s1 | · | 18.7* | 2.2 | 1.7 | 15.9 | 0.3 | 15.5* | 0.8
O=C(NCCc1nc2ccccc2[nH]1)c1ccc([N+](=O)[O-])cc1 | · | -1.8 | -0.2 | -3.2 | -0.1 | -1.2 | · | ·
COc1ccc(-c2nnc(SCC(=O)c3ccc[nH]3)o2)cc1 | 0.9 | 14.2* | 2.8 | 5.0 | · | 0.9 | 15.4* | 0.8
CN1CC(=O)N2[C@H](c3ccc4c(c3)OCO4)c3[nH]c4ccccc4c3C[C@@H]2C1=O | 3.6 | 49.0* | -0.7 | -0.9 | 1.9 | -1.3 | 0.6 | -0.1
COc1ccccc1/C=C1\SC(=S)N(CCC(=O)N2CCCCC2CCO)C1=O (stereo unspecified) | 1.4 | 1.4 | -0.6 | 1.4 | -0.3 | -1.2 | · | ·
FC(F)(F)c1ccccc1NC(=S)Nc1ccccc1 | -1.9 | -0.9 | -0.3 | 0.7 | -0.9 | -0.3 | · | ·
COc1ccc(/C(C)=N\NC(=O)c2ccco2)cc1 | · | 23.6* | 3.5 | 3.4 | · | -0.6 | 9.6 | 0.3
COc1ccc2c(c1OC)C(=O)N(c1cccc(C)c1)C2 | 4.8 | 13.3* | 3.6* | 5.6 | · | 1.3* | 16.2* | 0.7
C/C(CC(=O)Nc1c(C)cc(C)cc1C)=N\NC(=O)OC(C)(C)C | · | 13.4* | 1.3 | 0.9 | · | -0.3 | 0.7 | 0.0
O=C(Nc1cccc(O)c1)c1noc2c1CCCCC2 | · | -3.0 | 1.4 | 1.5 | 7.5 | -1.4 | · | ·
O=[N+]([O-])c1cccc(-c2nnc(-c3ccccc3)o2)c1 | · | 13.9* | 0.3 | 2.5 | 45.8* | -0.6 | 16.4* | 0.5
Cc1noc(C)c1NC(=O)N(C)C[C@@H]1Oc2ccc(NS(=O)(=O)c3c(C)noc3C)cc2CC(=O)N([C@@H](C)CO)C[C@H]1C | -1.3 | · | · | · | · | · | · | ·
Cc1noc(C)c1NC(=O)NCC[C@@H]1CC[C@H](NC(=O)Nc2cccc(Cl)c2)[C@H](CO)O1 | 7.8 | · | · | · | · | · | · | ·
SMILES | esBAF inh | hgDAF12 agonist | DAX1 inh | hcDAF-12 act | Wnt bcat act | ssDAF-12 act | hgDAF12 ag | LXR ag 2
CC(C)(C)c1ccc(OCCn2ccccc2=O)cc1 | 59.5* | 15.6* | 2.9 | 6.2* | 62.2* | -0.1 | 17.3* | 0.7
C[C@@H]1CN([C@H](C)CO)C(=O)c2cc(C#CC3CCCCC3)cnc2O[C@@H]1CN(C)S(C)(=O)=O | -0.8 | · | · | · | · | · | · | ·
CN1CCN(c2ccc(NC(=O)COc3ccccc3)cc2Cl)CC1 | · | 14.8* | 3.0 | 1.1 | 24.2 | 0.6 | 14.4* | 0.3
O=C(c1ccc(COc2ccc(F)cc2)o1)n1cccn1 | 0.4 | 1.9 | 0.1 | 0.5 | 1.4 | -1.4 | · | ·
CC(C)C(=O)Nc1ccc(C(=O)NNC(=O)CCc2ccccc2)cc1 | · | 1.6 | 0.2 | -0.9 | -0.4 | -1.7 | · | ·
Cc1cccnc1Nc1nc(-c2ccc(O)c(O)c2)cs1 | -12.9 | 6.0 | 1.4 | -1.1 | 14.6 | -1.0 | · | ·
C/C(=N\NC(=O)c1nn(C)c(C)c1Br)c1cccc(NC(=O)c2ccc(F)cc2)c1 | 9.4 | 16.7* | 4.1* | 5.0 | -4.5 | 0.1 | 4.6 | 0.2
C/C(=N\NC(=O)c1ccccc1)c1cccc(Br)c1 | · | 14.4* | 1.0 | 2.9 | 1.7 | 0.3 | 7.0 | 0.3
C[C@@H]1CN([C@H](C)CO)C(=O)c2cc(NS(=O)(=O)c3ccc(Cl)cc3)ccc2O[C@@H]1CN(C)S(=O)(=O)c1ccccc1 | 6.7 | · | · | · | · | · | · | ·
Nc1ccc(-c2nc3cc([N+](=O)[O-])ccc3o2)cc1 | 0.5 | 23.6* | 2.5 | 5.7* | 44.4* | 0.7 | 19.6* | 0.9
Clc1c(CSc2nc3ccccc3o2)nc2sccn12 | -28.1 | 24.4* | 4.1* | 4.6 | · | 0.5 | 20.1* | 0.6
NC(=O)c1cc(N)ccc1N1CCCC1 | -8.0 | -1.4 | 0.2 | -2.3 | 0.6 | -1.1 | · | ·
CN(C)CC(=O)N[C@H]1CC[C@H](CC(=O)NCc2ccc(Cl)cc2)O[C@H]1CO | -3.7 | · | · | · | · | · | · | ·
COc1ccccc1N1CCN(C(=O)/C=C/c2ccco2)CC1 | · | 1.7 | 0.3 | -2.3 | · | -0.4 | · | ·
C/C(=N\Nc1nncc2ccccc12)c1cccc(OC(F)F)c1 | -2.6 | 18.1* | 1.9 | 6.1* | 26.4 | 0.6 | 20.3* | 1.1
C[C@@H]1CCCCO[C@@H](CN(C)S(C)(=O)=O)[C@@H](C)CN([C@H](C)CO)C(=O)c2cc(NC(=O)C3CCCCC3)ccc2O1 | -4.0 | · | · | · | · | · | · | ·
C[C@H](NC(=O)[C@@H]1[C@@H](CO)[C@@H]2Cn3c(ccc(-c4ccccc4F)c3=O)[C@H]1N2C)c1ccccc1 | 2.0 | · | · | · | · | · | · | ·
C[C@@H]1CN([C@H](C)CO)C(=O)CCCn2cc(nn2)CO[C@@H]1CN(C)C(=O)c1ccncc1 | -3.0 | · | · | · | · | · | · | ·
Nc1nccc(/C=C/c2c(F)cccc2Cl)n1 | 19.8 | 9.9 | 0.4 | 1.0 | 16.9 | -1.2 | · | ·
COc1ccc(/C=N/Nc2ncc(Br)cn2)c(OC)c1 | · | 16.3* | 1.9 | 0.5 | 3.6 | -0.3 | 14.7* | 0.6
CC(=O)c1ccc(NC(=O)c2cc3ccccc3o2)cc1 | 39.1 | 14.2* | 2.8 | 5.1 | 38.8* | 1.6* | 18.4* | 0.8

Source: PubChem BioAssay (several laboratories)
